Mito fusion yeast = blocks mitochondrial division or promotes mitochondrial fusion. S. cerevisiae fusion-defective mutant growth rescue, CellTiterGlo 48 h. Potency, µM (highest dose often 46.1 µM), inactives show at the top dose growth rescue (activation), hits mostly activators. AID 485298. 0.23% of 320,000 active; further: potency means the concentration at half of the fitted maximal effect; % of control where 0% means no effect; nearly all actives have a fitted effect of over 45% in size
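Compounds are tested for their ability to restore growth of mitochondrial fusion-defective yeast strains at non-permissive 37C in YPEG medium over 48 hours. Viability is quantified by luciferase luminescence.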
TCR act = T cell receptor activation; 330,000 tested, under 10 active; primary human leukocytes, anti-CD3, IL-2 HTRF, 48 h; AID 504894; Potency, µM (series often up to 9.22 µM), for inactives: top-dose activation of IL-2 secretion, hits mostly activators; further: % of control where 0% means no effect
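48 hr co-incubation of compounds, a-CD3 beads and primary human leukocytes; IL-2 quantified homogeneously by HTRF with anti-IL-2 K and d2 conjugates.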
BRCA1 expr up = increases BRCA1 expression; 1.1% of 380,000 active; AID 624202; MCF7-BRCA1-FFLuc reporter, luminescence, 48 h; response scale: scaled: vehicle 0%, 10 µM genistein 100%; Potency, µM (doses to about 46.1 µM), for inactives: top-dose activation, actives largely listed as activators; further: potency means the concentration at half of the fitted maximal effect; nearly all actives have a fitted effect of over 80% in size
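48 h compound treatment of MCF7-BRCA1-FFLuc cells (phenol-red free MEM, 37 °C), then 15 min with luciferase substrate and luminescence imaging.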
Chronic BCR inh = chronic active BCR signaling inhibition; ABC-DLBCL IkBa-CBG/CBR reporter, luminescence ratio, 4 h; Potency, µM (titrated, usually from 46.1 µM), inactives show top-dose activity change, negative = inhibition, hits mostly inhibitors; 0.05% of 340,000 active; active means well fitted inhibition curve with a large enough effect in the signal ratio, with a control signal flat, not every such curve was filed as active; inconclusive means small, poorly fitted or top-dose-only effect, or effect the other way, or a change in a side signal; the % refers to the signal ratio;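 further: potency means the concentration at half of the fitted maximal effect; plate controls were basal doxycycline-induced cells for no effect and cells given 10 µM MG132 for full effect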
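TMD8 human ABC-DLBCL cells with doxycycline-inducible IκBα–green luciferase fusion and unfused red luciferase, in 0.5% FBS medium; compounds up to 46 uM, 4 h at 37C. Green/red luminescence ratio, filter-overlap corrected, fitted to concentration-response curves.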
PTHR1 agonist = agonists of human PTHR1 parathyroid hormone receptor. Potency, µM (top dose mostly 115 µM), inactives show top-dose activation, actives largely listed as activators. 0.075% of 410,000 active. Q03431. HEK293 GP2 PTHR1 cells, GloSensor cAMP luminescence, 1 h; further: potency means the concentration at half of the fitted maximal effect; nearly all actives have a fitted effect of over 55% in size
Target sequence (Q03431 whole entry, looked up): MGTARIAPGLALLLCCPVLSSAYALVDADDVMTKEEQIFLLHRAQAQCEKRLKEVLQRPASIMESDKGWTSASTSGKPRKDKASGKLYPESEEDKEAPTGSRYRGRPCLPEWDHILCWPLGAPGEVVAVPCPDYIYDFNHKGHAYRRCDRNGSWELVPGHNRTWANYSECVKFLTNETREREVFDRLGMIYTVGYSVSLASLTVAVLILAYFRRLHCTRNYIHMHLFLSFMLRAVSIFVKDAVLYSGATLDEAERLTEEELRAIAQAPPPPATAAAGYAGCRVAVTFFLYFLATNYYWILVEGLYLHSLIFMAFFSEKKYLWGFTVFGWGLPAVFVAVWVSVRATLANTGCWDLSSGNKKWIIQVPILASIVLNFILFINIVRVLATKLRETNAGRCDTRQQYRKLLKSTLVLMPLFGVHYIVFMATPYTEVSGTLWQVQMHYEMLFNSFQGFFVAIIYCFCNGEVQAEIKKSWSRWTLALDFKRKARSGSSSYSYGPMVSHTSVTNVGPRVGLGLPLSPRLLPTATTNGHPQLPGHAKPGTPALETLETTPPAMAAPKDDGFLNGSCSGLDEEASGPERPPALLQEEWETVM
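HEK-293-derived GP2 cells expressing PTHR1 and a GloSensor cAMP reporter, 3,000/well, plated overnight, given luciferin plus IBMX (each 0.5 mM as added) for 1 h at 37 °C, then compound for 1 h at 37 °C. Luminescence was read after 15 min at room temperature.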
IL2 activator = activators of IL-2; IL-2 activation reporter assay, cell-based qHTS; stimulated with anti-CD3/CD4/CD28 beads; in transgenic mouse T cells; 0.065% of 360,000 active; activation, % (series mostly up to about 46 µM); in the data active means activation above about 50%; inconclusive means mostly about 30% to 49%; further: 0% is about no effect
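Unstimulated transgenic mouse T cells; 60-min compound exposure; bead-based TCR/CD4/CD28 stimulation; 18 h culture, 37 degrees C; dual fluorescence (EGFP, DsRed) plate cytometry.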
An asterisk follows results filed as active; i = inactive; ? = inconclusive; nt = no result shown; [ ] = dose if it differs, or a comment. The list is not random: actives were taken first. Their share in the collection is about 1.3%. Unless noted, the call rests on the fitted dose curve; in most records, active means well fitted curve in the direction sought with a large enough effect; inconclusive means small, poorly fitted or top-dose-only effect, or another doubt; inactive means no such curve, though single readings can be large; an effect the other way counts as inactive or inconclusive.

SMILES	Mito fusion yeast	TCR act	BRCA1 expr up	Chronic BCR inh	PTHR1 agonist	IL2 activator
CSc1ccc(C2=CC(=O)C[C@H](c3ccc4c(c3)OCO4)C2)cc1	5%	1%	20%	-6%	i	1
CC(C)NC(=O)c1[nH]nc2c1CCc1ccccc1-2	6%	3%	2µM*	?	i	-1
COc1ccccc1CC(=O)O/N=C(\N)c1ccccn1	5%	3%	?	?	-28%	2
CCOc1ccccc1NC(=O)COn1nnc2ccc(Cl)cc21	11µM*	5%	-19%	?	-3%[57.5 µM]	0
CSc1cccc(N2CC(C(=O)NCCC3=CCCCC3)CC2=O)c1 (stereo not drawn)	9%	-5%	28%	8%	-8%	0
O=C(Cc1ccc(OCC2CCCCC2)cc1)NO	nt	nt	14%	nt	nt	nt
Cc1ccc(OCc2nc(-c3ccccc3)no2)cc1	-8%	1%	8.9µM*	?	-1%	-2
CCc1c(C)sc2c1CCN(Cc1ccccc1)C2c1ccccc1 (stereo not drawn)	nt	nt	nt	nt	-39%	nt
CCOC(=O)c1cc2c(nc1NC(=S)Nc1ccccc1)CC(C)(C)OC2	-3%	-2%[46.1 µM]	3%	-1%	-43%	-4
O=C(COc1cccc(Cl)c1)N/N=C\c1cc2ccccc2nc1Cl	-3%	6%	-15%	?	i	-1
Cc1ccc(/C(N)=N/OC(=O)c2cccs2)cc1	13%	4%	42%	?	-6%	-1
O=C(Cn1c(=O)oc2cc(S(=O)(=O)NCc3ccccc3)ccc21)NCc1ccccc1Cl	nt	nt	nt	?	i	nt
Cc1ccc(C)c(N2CCN(C(=O)Cc3ccc(NC4=NC5CS(=O)(=O)CC5S4)cc3)CC2)c1 (stereo not drawn)	2%	7%	4%	10%	-2%	1
Cc1ccc(/C=C/c2nnc(-c3cccs3)o2)cc1	-6%	-39%	?	?	-73%[57.5 µM]	0
CC(C)n1cnnc1SCC(=O)Nc1ccc(N2CCCCC2)cc1	0%	0%	44%	1%	i	3
N#CCC(=O)N/N=C\c1cc(Br)ccc1OC/C=C/c1ccccc1	-1%	9%	8.9µM*	?	i	1
CCOc1ccccc1CN1CCN(CC2=Cc3cc(OC)ccc3OC2)CC1CCO (stereo not drawn)	2%	11%	-9%	-27%	i	0
CC(CCC(C)[n+]1cccc(Br)c1)[n+]1cccc(Br)c1 (stereo not drawn)	nt	nt	6%	nt	nt	nt
COC(=O)[C@@]12CCCCN1[C@H](c1ccc(-c3ccc(F)cc3)cc1)[C@@H]1C(=O)N(C)C(=O)[C@@H]12	13µM*	6%	-5%	?	-34%	0
Cc1cc(C(=O)COC(=O)Cc2n[nH]c(=O)c3ccccc23)c(C)n1CC(F)(F)F	3%	nt	0%	-12%	-12%	2
O=C1Cc2ccccc2Sc2ccc(O)cc21	14µM*	0%[46.1 µM]	-1%	-9%	-28%	-3
Cc1ccc(-c2csc(NC(=O)c3ccc(Br)cc3)c2C(=O)O)cc1	-19%	-13%	2µM*	?	-28%	0
CNC(=O)COc1ccccc1C(=O)Nc1ccccc1	nt	nt	0%	nt	nt	nt
CN(Cc1nccn1C)C(=O)c1ccc2nc(Cc3ccccc3F)oc2c1	0%	2%	13µM*	-1%	-1%	-1
COc1ccc(NS(=O)(=O)c2cccc(-c3nnc(-c4ccccc4)o3)c2)cc1	13µM*	-4%[46.1 µM]	-10%	?	-42%	-4
SMILES	Mito fusion yeast	TCR act	BRCA1 expr up	Chronic BCR inh	PTHR1 agonist	IL2 activator
c1ccc2c(c1)NC1(CCCCCC1)n1c-2nc2ccccc21	-3%	0%	2.8µM*	17%	i	-1
CCOc1ccc(Nc2nc3c(C)cccc3cc2C#N)cc1	2%	nt	0%	0%	-4%	57*
Cn1cc(Br)c(C(=O)Nc2sc3c(c2C#N)CCC3)n1	15%	0%	55%	?	-12%	-1
Cc1ccc(-c2noc(C3CCCN(C(=O)c4ccccc4Br)C3)n2)o1 (stereo not drawn)	-9%	1%	10µM*	0%	i	0
CC(=O)Nc1cccc(-c2nnc(-c3ccccc3)o2)c1	-2%	-1%	6.3µM*	?	-21%	-3
CCOc1ccc(NC(=O)CN(c2ccc(OC)cc2)S(C)(=O)=O)cc1	1%	-2%	11µM*	-2%	-22%	2
Nc1c(N=Nc2ccc([N+](=O)[O-])cc2)c(S(=O)(=O)O)cc2cc(S(=O)(=O)O)c(/C=C/c3ccccc3)c(O)c12	nt	nt	-18%	nt	nt	nt
Cc1ccc(N2C(=O)c3cccc4c(N)ccc(c34)C2=O)c2cccnc12	4%	-5%	-44%	?	-22%	317*
N/C(=N\OC(=O)c1ccco1)c1ccccc1	1%	1%[46.1 µM]	5.6µM*	?	-29%	0
O=C(O)c1cccnc1Sc1ccccc1	0%	-5%[46.1 µM]	6%	2%	-11%	1
CN(C)c1ccc(C2=Cc3ccccc3C2)cc1	nt	nt	-59%	nt	nt	nt
O=C(Oc1cccc2cccnc12)c1ccco1	-5%	-4%[46.1 µM]	-23%	23µM*	i	-1
O=C(CSc1ccccn1)Nc1ccc2c(c1)OCCO2	2%	-2%	11µM*	-21%	-28%	-4
Cc1ccc(CC(=O)O/N=C(\N)c2ccccn2)cc1	1%	-1%	?	-2%	-6%	-3
CC1CCN(C(=O)c2ccc3ccccc3c2)CC1	-1%	3%	2.5µM*	-1%	i	-1
CCOc1ccc(N2C(=O)S/C(=C\c3cccn3C)C2=O)cc1	1%	0%[46.1 µM]	76%	0%	-21%	1
c1ccn2c(SCc3cn4ccsc4n3)nnc2c1	-2%	1%	5µM*	1%	-1%	4
CC(=O)Nc1ccc2nc(SCC(=O)Nc3ccc(N4CCOCC4)c(Cl)c3)sc2c1	-7%	-2%	13µM*	?	-11%[57.5 µM]	-4
CCN(CC)C(=O)CSC(=Nc1ccccc1F)NC#N	-6%	-3%	11µM*	?	i	0
N#CC(C(=O)NCc1ccccc1)c1nc2ccccc2nc1N1CCCC1 (stereo not drawn)	-2%	4%	-10%	15%	i	153*
COc1ccc(NC(=O)c2cccc(Oc3ccccc3)c2)cn1	8%	-8%	-3%	?	-20%	-5
O=C(CN1CCCC1)Nc1ccc(NC(=O)Nc2ccccc2Cl)cc1	1%	4%	11µM*	-11%	i	-1
CCc1cc(=O)oc2cc(C)cc(OC(C)C(=O)NCc3ccccn3)c12 (stereo not drawn)	5%	3%	-2%	3%	-7%	-2
O=C(Nc1ccccc1)c1ccc(NC(=O)C2CC2)cc1	-1%	3%	4µM*	5%	i	0
Cc1cc(C(=O)CSc2nnc(-c3ccco3)o2)c(C)n1-c1ccc2c(c1)OCCO2	8%	-10%	-30%	-1%	-35%[57.5 µM]	-1
CC(=O)Nc1cccc(OCC(=O)Nc2ccccc2)c1	3%	nt	?	?	i	0

Screening data deposited in PubChem BioAssay by National Center for Advancing Translational Sciences (NCATS).
